# Data taken from PubChem BioAssay AID764 (NMMLSC, 2007).
# About 220 (0.12%) of roughly 190,000 compounds were called active. About 2% were inconclusive and are not listed. Shown is part of a subset that was picked to be rich in actives. Unmarked numbers belong to inactive results.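 Rule for the calls: active = GTP binding at least 20 percentage points away from the 100% baseline, in either direction, so actives lie on both sides; inconclusive = Compound likely fluorescent itself, or too few beads counted; inactive = the rest.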
# Biological target: Ras-related C3 botulinum toxin substrate 1 (Homo sapiens) (UniProt P63000)
# Assay: activated Rac1 mutant nucleotide binding changes – biochemical, bead-based flow cytometry, multiplex, fluorescent GTP, primary screen (AID 764)
# Conditions: GST-Rac1 activated beads, at 10 µM, actives lie on both sides, 100% means binding = to untreated wells
row,Structure (SMILES),percent activity (GTP binding) [%]
1,Cc1nc2ccccn2c1C(=O)NN=C1CCN(C)CC1,98
2,CC(C)(C)CN1CCNC(=O)C1CC(=O)NC1Cc2ccccc2C1 (stereo not given),91
3,CC(=O)C1C(c2ccc(Cl)cc2)c2c(n[nH]c2C)CC1(C)O (stereo not given),97
4,COC(=O)C(NS(=O)(=O)c1ccc(F)cc1)c1ccccc1 (stereo not given),96
5,S=C(Nc1ccc(Br)cc1Cl)N1CCC2(CC1)OCCO2,98
6,COc1ccc(N2C(=O)CC(Nc3ccc(F)cc3)C2=O)c([N+](=O)[O-])c1 (stereo not given),93
7,CCOc1cc(NC(=S)NCCCN(C)C)c(OCC)cc1NC(=O)C1CC1,95
8,O=C1CC(=O)Nc2cc(S(=O)(=O)N3CCN(c4cccc(C(F)(F)F)c4)CC3)ccc2N1,93
9,Cc1cccc(NC(=O)Nc2ccc3c(c2)OCO3)n1,97
10,O=C(Nc1ccc(N2CCOCC2)cc1)c1ccc(-c2ccccc2[N+](=O)[O-])o1,93
11,COc1ccc(S(=O)(=O)N2CCN(C(=O)c3cc(C)oc3C)CC2)cc1,97
12,CC(C)N(Cc1nc(-c2ccc3c(c2)OCO3)no1)CC1CCC(=O)N1 (stereo not given),98
13,COc1cc(/C=N/NC(=S)Nc2cccnc2)cc(OC)c1O,89
14,CCC(=O)Nc1ccc(Nc2nc(Cl)nc(Nc3ccc(NC(=O)CC)cc3)n2)cc1,94
15,CCOC(=O)c1[nH]cnc1C(=O)Nc1ccccc1C,95
16,CN1CCN(c2ccc(NC(=O)c3ccc4c(c3)OCCO4)cc2Cl)CC1,98
17,CCOc1ccc(Br)cc1S(=O)(=O)N1CCC(C(=O)O)CC1,94
18,COc1c(F)c(F)c(C(=O)O)c(Nc2ccccc2C)c1F,97
19,Cc1ccc(C(=O)Nc2cccc3ncccc23)cc1[N+](=O)[O-],94
20,Cn1cnnc1SCC(=O)NNC(=O)COc1ccc(Br)cc1,98
21,O=C(COC(=O)c1ccc(F)cc1)Nc1nc2ccc([N+](=O)[O-])cc2s1,93
22,CCC(C)(C)NC(=O)C(c1ccccn1)N(C(=O)c1csnn1)c1ccccc1 (stereo not given),96
23,CC(=O)c1c(-c2ccccc2)c2ccccc2[nH]c1=O,96
24,COc1ccccc1NC(=O)c1c(Br)cnn1C,95
25,O=C(O)c1ccc(/C=N/NC(=S)NCc2ccccc2)cc1,94
26,CCOC(=O)C1=NOC(Cn2cc(C(C)=O)c(=O)[nH]c2=O)C1 (stereo not given),92
27,C/C(=N/N1CCN(Cc2cccc3ccccc23)CC1)c1cccnc1,95
28,Cn1c(N)c(C(=O)COC(=O)c2cnc(Cl)c(Cl)c2)c(=O)n(C)c1=O,93

row,Structure (SMILES),percent activity (GTP binding) [%]
1,CCOc1ccc(N2C(=O)Nc3ccccc3C2(O)C(=O)NCc2ccco2)cc1 (stereo not given),99
2,Cn1cc(CN2CCCCC2c2ccccn2)c(-c2ccc3c(c2)OCCO3)n1 (stereo not given),97
3,CCN(CC)P(=O)(Nc1ccc(SC(F)F)cc1)c1ccc(N(C)C)cc1NC(=O)c1ccco1 (stereo not given),92
4,Cc1cc(C(=O)CC#N)c(C)n1-c1c(C)n(C)n(-c2ccccc2)c1=O,96
5,COC(=O)C1=C(C)N(C)C(=O)NC1c1ccc([N+](=O)[O-])o1 (stereo not given),93
6,Cc1nn(CC2CC2)c(=O)n1N(C)c1ncc(C(F)(F)F)cc1Cl,96
7,O=C(Nc1nnc(Cc2ccccc2)s1)c1cnccn1,99
8,CCN(CCn1cccn1)C(=O)CC1C(=O)NCCN1Cc1cccc(OC)c1OC (stereo not given),93
9,Cc1ccc(O)c(NC(=S)NC(=O)COc2ccc(Br)cc2)c1,92
10,CCn1c(SCC(=O)Nc2nccs2)nnc1-c1ccco1,95
11,Cc1ccc(CN2CCN(Cc3cccc(C)n3)CC2CCO)cc1 (stereo not given),94
12,COc1ccc(/C=C/CN2CCCC(C(=O)c3cc(F)ccc3F)C2)cc1 (stereo not given),96
13,CC1(C)OC(=O)C(=CSc2ccc(C(C)(C)C)cc2)C(=O)O1,96
14,CCCCN(C(=O)c1ccc(OC(F)(F)F)cc1)c1c(N)n(CCC)c(=O)[nH]c1=O,96
15,CCOc1ccc(C(CC(=O)O)n2cnnn2)cc1OC (stereo not given),91
16,CCOc1ccc(CCN2C(=O)c3cccnc3C2=O)cc1OCC,97
17,COc1cccc(OC)c1C(=O)NC(=S)Nc1ccc(N2CCOCC2)c(Cl)c1,95
18,O=C(CC1CCCCC1)NCc1ccco1,92
19,COc1cc(/C=C/C(=O)OCC(=O)NC(=O)NCc2ccccc2)ccc1OCC#N,90
20,CN(C)C(=O)c1cccn(Cc2cccc(C(F)(F)F)c2)c1=O,94
21,CCN1CCc2nc(NC(=O)c3cc(F)c(F)cc3Cl)sc2C1,95
22,NC(=O)C1CCN(C(=O)COc2cccc3cccnc23)CC1,95
23,CC(NC(=O)COC(=O)c1ccc(Cl)cc1O)c1ccc(F)cc1 (stereo not given),99
24,Cc1cc(C)nc(Nc2ncn[nH]2)n1,96
25,COc1ccc(C2C(C#N)=C(N)N(c3ncn[nH]3)C3=C2C(=O)CCC3)cc1 (stereo not given),96
26,CC(C)Oc1ccccc1C(=O)NC(CO)C(=O)O (stereo not given),96
27,Cc1ccc(NC(=O)C(=O)NCc2ccco2)c(C)c1,98
